Screening results from PubChem.
CYP2C19 inhib = human CYP2C19 inhibition; 96,000 compounds, 21% hits; CYP2C19 Supersomes, luciferin-H EGE luminescence, 30 min; inhibition, % at 5 µM;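 active = CYP2C19 inhibition above a set limit at 5 µM in the primary screen, cut at about 50% in these data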;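 also: plate controls were negative control wells for no effect and 2.5 mM tranylcypromine positive control for full effect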
Target sequence (P33261 whole entry, looked up): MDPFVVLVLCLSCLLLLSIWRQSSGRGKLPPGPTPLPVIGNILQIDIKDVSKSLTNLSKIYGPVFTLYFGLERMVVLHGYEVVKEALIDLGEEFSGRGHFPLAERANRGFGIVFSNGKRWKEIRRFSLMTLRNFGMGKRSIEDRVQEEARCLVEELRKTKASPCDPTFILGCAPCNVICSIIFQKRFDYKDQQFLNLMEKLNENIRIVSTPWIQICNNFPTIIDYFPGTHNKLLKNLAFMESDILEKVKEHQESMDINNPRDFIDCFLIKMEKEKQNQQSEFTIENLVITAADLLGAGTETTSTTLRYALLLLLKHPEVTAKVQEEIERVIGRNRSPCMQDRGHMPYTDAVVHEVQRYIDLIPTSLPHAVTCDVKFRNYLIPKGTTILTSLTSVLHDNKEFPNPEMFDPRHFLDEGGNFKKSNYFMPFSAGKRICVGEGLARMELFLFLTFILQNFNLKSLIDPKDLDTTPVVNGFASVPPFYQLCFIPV
CYP2C19 activ = activators of human cytochrome P450 2C19; activation factor at 5 µM; recombinant CYP2C19, luciferin-H EGE luminescence; active compounds read high; 0 = fully inhibited enzyme, 1 = untreated enzyme; 96,000 tested, under 10 active;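 active = activation factor of at least 2 at 5 µM in the primary screen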;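 also: 0 = wells with 2.5 mM tranylcypromine and 1 = vehicle-only wells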
PostGolgi yeast = growth inhibition of a yeast mutant, post-Golgi transport screen. post-Golgi transport phenotypic cell assay. inhibition, % at 10 µM. 98,000 compounds, 0.9% hits;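 also: yeast cells grown in 1536-well plates; yeast grown about 18 h at 30C before absorbance read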
CYP2C9 inhib = human CYP2C9 inhibition; P11712; CYP2C9 Supersomes, luciferin-H conversion, luminescence; inhibition, % at 5 µM; 96,000 compounds, 20% hits;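 active = blocking of liver enzyme CYP2C9 beyond about 50% at 5 µM, limit read from the data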
PostGolgi ctrl = inhibits growth of the yeast control strain | 98,000 compounds, 5% hits | efflux-deficient yeast background strain, growth absorbance A615, 16 h | AID 738 | inhibition, % at 10 µM
CYP2C9 activ = increases human cytochrome P450 2C9 activity; recombinant CYP2C9, luciferin-H conversion, luminescence; active compounds read high; factor 1 = untreated enzyme, 0 = blocked; P11712; activation factor at 5 µM; 96,000 compounds, 1.4% hits;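 active = activation factor of 2 or more for CYP2C9 at a 5 µM dose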;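 also: 0 = sulfaphenazole-blocked wells and 1 = vehicle-only wells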
* hit, by the source's call; . = not tested or not shown. Hits are enriched below; roughly 32% of the tested compounds scored in any of these assays. Rule as the data show it, unless noted: active = inhibition above about 30%; inactive = the rest.

SMILES | CYP2C19 inhib | CYP2C19 activ | PostGolgi yeast | CYP2C9 inhib | PostGolgi ctrl | CYP2C9 activ
O=C(Cc1ccc(Cl)cc1)Nc1ccccc1CO | 55* | 0.4 | 0 | 6 | 5 | 0.9
CCCCNS(=O)(=O)c1ccc2c(c1)oc(=O)n2CC(=O)OCC | 18 | 0.8 | 1 | 72* | 9 | 0.3
COCC(=O)N1CCCc2ccccc21 | 3 | 1 | 2 | 1 | 11 | 1
COc1cccc(C(=O)CN(C(=O)c2ccc(Cl)c(Cl)c2)N2C(=O)C3CCCCC3C2=O)c1 (configuration not stated) | 9 | 0.9 | 2 | 9 | 17 | 0.9
Cn1cccc1C(C(=O)NC1CCCCC1)N(C(=O)Cc1cccs1)C1CC1 (configuration not stated) | 92* | 0.1 | -5 | 12 | 4 | 0.9
CCOP(=O)(O)c1ccccc1OCCCCCOc1ccccc1P(=O)(O)OCC | 1 | 1 | -2 | 18 | -2 | 0.8
N#C/C(=C\N1CCOCC1)c1ccccc1 | 57* | 0.4 | 27 | 24 | 20 | 0.8
CCOC(=O)c1oc2cccc(O)c2c1C | 45 | 0.6 | 0 | -144 | 13 | 2.4*
COCCNC(=O)C(c1ccco1)N(C(=O)Cn1nnc2ccccc21)c1ccc(C)cc1C (configuration not stated) | 20 | 0.8 | -2 | 9 | -10 | 0.9
CC1(C)Oc2ccc(C(=O)N3CCc4ccccc43)cc2N(CC(=O)N2CCCC2)C1=O | 23 | 0.8 | -11 | 34 | 2 | 0.7
Cn1nc(-c2ccc(Cl)cc2)c2cc(C(=O)NCCCN3CCOCC3)sc21 | 29 | 0.7 | -1 | 58* | -4 | 0.4
N#Cc1ccc(CSc2nnc(COc3ccccc3)n2-c2ccccc2)cc1 | 76* | 0.2 | -4 | 67* | 21 | 0.3
Cc1nc(SCC(=O)NCc2ccccc2)c2oc3ccccc3c2n1 | 30 | 0.7 | -2 | 79* | 7 | 0.2
O=C1c2oc3ccccc3c(=O)c2C(c2cccnc2)N1Cc1ccco1 (configuration not stated) | 5 | 0.9 | 0 | 18 | 6 | 0.8
CCCc1cc(=O)n2[nH]c(C)cc2n1 | -6 | 1.1 | -38 | -7 | 0 | 1.1
CCOc1ccc(S(=O)(=O)Nc2ccc(S(=O)(=O)N3CCCCC3)cc2)cc1 | 53* | 0.5 | -12 | 86* | 0 | 0.1
CC1Oc2ccccc2N(CC(=O)NCCc2ccccc2)C1=O (configuration not stated) | 94* | 0.1 | 4 | 26 | -16 | 0.7
COc1ccccc1CN(Cc1nc2ccccc2c(=O)[nH]1)C(=O)Nc1ccccc1 | 36 | 0.6 | -3 | 24 | 14 | 0.8
CCOc1ccc(NC(=O)N(CCC(C)C)C2CCN(C(C)=O)CC2)cc1 | 6 | 0.9 | 15 | 10 | -4 | 0.9
NC(=O)C(c1ccccc1)C1CCCC1 (configuration not stated) | 16 | 0.8 | 3 | -6 | 7 | 1.1
CCn1ccc(C(=O)NC2=C(C#N)CCC2)n1 | 10 | 0.9 | 8 | 6 | 14 | 0.9
Cn1c(=O)[nH]c(=O)c2c1nc(N1CCCC1)n2CC(O)COc1ccccc1 (configuration not stated) | -17 | 1.2 | -5 | -14 | 3 | 1.1
CN(CCOC(=O)c1ccco1)Cc1ccccc1 | 26 | 0.7 | 0 | 7 | -4 | 0.9
O=C(Cn1ccc2ccccc2c1=O)Nc1ccc2c(c1)OCO2 | 18 | 0.8 | -5 | 11 | -10 | 0.9
Cc1c(NC(=O)CSc2nnc3c4ccccc4n(CCc4ccccc4)c3n2)c(=O)n(-c2ccccc2)n1C | 23 | 0.8 | 6 | 33 | 21 | 0.7
SMILES | CYP2C19 inhib | CYP2C19 activ | PostGolgi yeast | CYP2C9 inhib | PostGolgi ctrl | CYP2C9 activ
CC(C(=O)NCc1ccccc1)N(CCN1CCOCC1)C(=O)c1snc(C(N)=O)c1N (configuration not stated) | 8 | 0.9 | . | -11 | . | 1.1
CCOC(=O)c1c(N)ssc1=S | 26 | 0.7 | -16 | 66* | 3 | 0.3
Cc1ccccc1NC(=O)Cn1nnc2c(cnn2-c2ccc(F)cc2)c1=O | 7 | 0.9 | -5 | 4 | -6 | 1
Cc1cc(C)n(-c2ccc(C(=O)OCC(=O)Nc3ccc(Cl)c(S(=O)(=O)N(C)C)c3)cc2)n1 | 83* | 0.2 | -5 | -69 | -2 | 1.7
Cc1ccc(Nc2nc(N)nc(CSc3nnc(-c4ccncc4)o3)n2)cc1 | 4 | 1 | -5 | 10 | -3 | 0.9
CCOC(=O)c1c(C)c(C(=O)NCc2ccccn2)c(C)n1CC | 30 | 0.7 | -1 | 10 | 19 | 0.9
Cc1cc(CC(C)C)n(-c2nc3ccccc3c(=O)n2OCc2ccccc2)n1 | 2 | 1 | -8 | 3 | 19 | 1
CC1NC(=O)NC1CCCCCC(=O)NCCc1ccccc1 (configuration not stated) | -12 | 1.1 | -3 | 4 | 6 | 1
C=CCn1c(C)cc(C(=O)CSc2nnc(NC(C)C)s2)c1C | 73* | 0.3 | -8 | 18 | 12 | 0.8
O=C(Cc1cccc2ccccc12)N/N=C1\CCCc2ccccc21 | 3 | 1 | 10 | 4 | 3 | 1
Cc1cc(NC(=O)c2ccco2)ncc1NC(=O)Cc1ccccc1 | 2 | 1 | -6 | 10 | 7 | 0.9
CCCCOc1cccc(C2(C(=O)O)CCCC2)c1 | 29 | 0.7 | -1 | 33 | -1 | 0.7
CCOC(=O)C1=C(CC)Nc2ccccc2N=C1NC(=O)c1ccc(S(=O)(=O)N(C)C)cc1 | 92* | 0.1 | -3 | 93* | 15 | 0.1
CCOc1ccc(Nc2nc(Cc3nnc(SCC(=O)NCc4ccco4)n3CC)cs2)cc1 | 35 | 0.7 | 10 | 55* | -8 | 0.4
O=C(NCc1cccs1)c1cc2c(s1)CCCC2 | 64* | 0.4 | 1 | 52* | 10 | 0.5
COc1ccc(C2SCC(=O)N2c2c(C)n(C)n(-c3ccccc3)c2=O)cc1 (configuration not stated) | 44 | 0.6 | -5 | 40 | -8 | 0.6
Cn1c(CNC(=O)c2ccc(F)cc2)nc2ccccc21 | 72* | 0.3 | -10 | -38 | -2 | 1.4
O=C(CSc1ccc2ccccc2c1)Nn1cnnc1 | 88* | 0.1 | -3 | 90* | 0 | 0.1
COc1ccc(S(=O)(=O)N2CCCC(C(=O)NCc3ccccn3)C2)cc1 (configuration not stated) | 15 | 0.9 | -4 | -138 | 0 | 2.4*
COc1cc(NC(=O)CCc2nc(-c3cccs3)no2)cc(OC)c1OC | 27 | 0.7 | 8 | 33 | 4 | 0.7
COCCn1c(C)cc(C(=O)COC(=O)c2c(C)nn(Cc3ccccc3)c2C)c1C | 61* | 0.4 | -2 | 14 | 0 | 0.9
CCN(CC)S(=O)(=O)c1cccc(NC(=O)C(=O)c2c(-c3ccccc3)cc3ccccn23)c1 | 57* | 0.4 | -3 | 65* | 72* | 0.4
CCn1c(SCC(=O)Nc2ccccc2C(=O)OC)nnc1-c1ccoc1C | 94* | 0.1 | 1 | 20 | 9 | 0.8
Cc1cc(C(c2nnnn2Cc2ccccc2)N2CCOCC2)c(C)n1-c1ccc2c(c1)OCO2 (configuration not stated) | 96* | 0 | -12 | 90* | 17 | 0.1
CCOC(=O)Cc1csc(SCC(=O)Nc2cc(Cl)ccc2Oc2ccccc2)n1 | 91* | 0.1 | 4 | 94* | 11 | 0.1
